Reference: the supplement of paper PMC10127200
Where a name gives a salt, the structure may show the parent alone.

Key:
Assay in all cases: Euclidean distance of Cell Painting phenotypic profile (signed KS, 77 features) to DMSO centroid (dimensionless distance); 5 or 10 uM (library dependent); higher = stronger phenotypic change vs DMSO (phenoactivity)
Conditions in all cases: 48 h
786-O = test system: 786-O
How it was run: (§1)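 Five cancer lines, together with a healthy fibroblast line, received library compounds for 48 h at a library-dependent 10 or 5 uM and 0.1% DMSO final. Harmony then derived 77 features from confocal 20X images (9 fields/well) of the stained cells, scoring each as a signed Kolmogorov-Smirnov statistic against same-plate vehicle wells. After plate-position correction, correlation weighting and replicate averaging at the top dose, phenoactivity was taken as each profile's Euclidean distance to the median vehicle profile.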

A549 = test system: A549
How it was run: as §1

DU145 = test system: DU145
How it was run: as §1

FB = test system: FB
How it was run: as §1

HEPG2 = test system: HEPG2
How it was run: as §1

OVCAR4 = test system: OVCAR4
How it was run: as §1

Compound	Euclidean distance (786-O)	Euclidean distance (A549)	Euclidean distance (DU145)	Euclidean distance (FB)	Euclidean distance (HEPG2)	Euclidean distance (OVCAR4)
OC[C@@H](O)[C@@H](O)[C@H](O)[C@H](O)CO [D-Mannitol]	1.14	0.536	0.826	0.744	0.415	0.791
CCn1cc(C(=O)O)c(=O)c2cc(F)c(N3CCNCC3)nc21 [Enoxacin]	1.03	0.783	1.59	0.837	2.02	1.35
CC1(C)CC(=O)c2c(C(F)(F)F)nn(-c3ccc(C(N)=O)c(N[C@H]4CC[C@H](O)CC4)c3)c2C1	3.06	2.99	3.09	3.59	3.83	2.73
CC(COc1ccccc1)N(CCCl)Cc1ccccc1 (centres undefined) [Phenoxybenzamine HCl]	1.48	0.892	1.06	0.978	0.778	1.55
COc1ccc(CC2c3cc(OC)c(OC)cc3CC[N+]2(C)CCC(=O)OCCCCCOC(=O)CC[N+]2(C)CCc3cc(OC)c(OC)cc3C2Cc2ccc(OC)c(OC)c2)cc1OC (centres undefined) [Atracurium Besylate]	1.83	0.711	1.16	0.918	1.14	1.51
O=C(NNc1ccccc1)c1ccncc1	2.02	1.17	0.814	1.28	1.46	1.39
CS(=O)(=O)CCC#N [Dapansutrile (OLT1177)]	0.937	0.857	2.91	0.633	0.92	1.45
CCCC(=O)Nc1ncnc2c1ncn2[C@@H]1O[C@@H]2COP(=O)(O)O[C@H]2[C@H]1OC(=O)CCC [Dibutyryl-cAMP (Bucladesine)]	1.05	0.792	0.663	0.745	0.883	1.53
COc1ccc2c3c1O[C@H]1C[C@@H](O)C=C[C@@]31CCN(C)C2 [Galanthamine]	0.802	1.14	0.605	0.959	0.423	0.852
O=c1c(O)c(-c2ccc(O)cc2)oc2cc(O)cc(O)c12 [Kaempferol]	1.49	0.589	0.883	1.36	0.783	1.45
CCc1cc(C(N)=O)ccc1-n1nc(C(C)C)c2c(-n3cnc(-c4cnn(C)c4)c3)ccnc21	3.26	3.06	3.79	3.38	3.38	2.86
Nc1ccn([C@@H]2O[C@H](CO)[C@@H](O)C2(F)F)c(=O)n1 [Gemcitabine]	2.58	2.74	3.26	2.91	2.74	2.98
CC(C)(O)[C@H]1CC[C@@](C)([C@H]2[C@@H](O)C[C@@]3(C)[C@@H]4C[C@H](O[C@@H]5O[C@H](CO)[C@@H](O)[C@H](O)[C@H]5O)[C@H]5C(C)(C)[C@@H](O[C@@H]6OC[C@@H](O)[C@H](O)[C@H]6O)CC[C@@]56C[C@@]46CC[C@]23C)O1 [Astragaloside A]	4.07	3.46	3.2	2.61	2.19	3.11
CO[C@@H](C(=O)N1Cc2[nH]nc(NC(=O)c3ccc(N4CCN(C)CC4)cc3)c2C1)c1ccccc1	1.39	1.46	1.66	1.66	1.25	1.03
O=c1cc(-c2ccccc2)oc2cc(O)c(O)c(O)c12 [Baicalein]	1.38	1.65	1.25	2.7	0.918	1.08
NCCOB(c1ccccc1)c1ccccc1 [2-Aminoethyl Diphenylborinate (2-APB)]	1.61	0.835	1	0.968	0.822	1.13
Clc1ccccc1C(c1ccccc1)(c1ccccc1)n1ccnc1 [Clotrimazole]	2.01	1.31	1.38	1.42	1.76	1.64
Nc1[nH]cnc2ncnc1-2 [Adenine sulfate]	1.69	0.409	1.17	0.763	0.765	0.878
COc1cc2c(Oc3ccc4[nH]c(C)cc4c3F)ncnc2cc1OCCCN1CCCC1 [Cediranib Maleate]	4.34	4.46	3.51	4.67	4.09	5.11
N#C/C(=C1/SC[C@@H](c2ccc(Cl)cc2Cl)S1)n1ccnc1 [Luliconazole]	1.47	1.03	0.686	1.08	0.589	1.1
COc1cc(C(=O)NC2CCCNC2)cc(OC)c1OC (centres undefined) [Troxipide]	1.15	1.12	1.81	0.842	1.83	1.43
O=C(O)C1=C(CSc2nnnn2CS(=O)(=O)O)CS[C@@H]2[C@H](NC(=O)[C@H](O)c3ccccc3)C(=O)N12 [Cefonicid sodium]	0.931	0.892	0.858	1.26	0.665	1.46
Cc1cnc(C(=O)NCCc2ccc(S(=O)(=O)NC(=O)NC3CCCCC3)cc2)cn1 [Glipizide]	1.39	1.31	0.684	1.1	1.74	1.36
CC(=O)OCC(=O)[C@@]12N=C(C)O[C@@H]1C[C@H]1[C@@H]3CCC4=CC(=O)C=C[C@]4(C)[C@H]3[C@@H](O)C[C@@]12C [Deflazacort]	1.27	1.84	2.48	2.04	1.58	1.7
